High-throughput results deposited in PubChem BioAssay by Johns Hopkins Ion Channel Center.
Rows were chosen to be rich in hits. Some 1.6% of all compounds tested hit in one or more screens of this group.
KCNQ2 pot = potentiators of rat KCNQ2 potassium channel | CHO-K1 KCNQ2, FluxOR thallium flux fluorescence; active compounds read high | B-score at 10 µM | AID 2239, 2010 | 310,000 tested, 0.54% active;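 active means fluorescence ratio B-score at least 3 SD of library B-scores, with initial fluorescence B-score within 3 of them, cut at about 5.3 in these data; same plate scores as AID 2156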;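 further: B-score of peak minus minimum over baseline fluorescence ratio after K+ and Tl+ stimulus; positive B-score means potentiation of KCNQ2 with more thallium influx and brighter signal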
KCNQ2 block = rat KCNQ2 potassium channel inhibitors, primary screen, cell-based, CHO-K1, FluxOR thallium flux, B-score; 20 min; active compounds read low; B-score at 10 µM; 310,000 tested, 1.1% active; AID 2156, 2009;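 active means fluorescence ratio B-score at most minus 3 library SDs, with starting brightness B-score within 2 library SDs, cut at about -5.5 in these data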
Kir21 conf inh = mouse Kir2.1 channel blockers, retest, confirmation, cell-based, FluxOR thallium flux, duplicate. shares compounds with KCNQ2 pot. Kir2.1-expressing cells, FluxOR thallium flux fluorescence; active compounds read low. Tl flux remaining, % of negative control (active compounds read low), % at 10 µM. 2,300 tested, 41% active. AID 2032, 2009;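 active means Primary-screen hit whose thallium flux fell at least 3 control SD below untreated wells in both duplicates, with normal baseline fluorescence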;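 further: 0% = blank wells without stimulus and 100% = stimulated no-compound controls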
HEK293 Tl flux = parental HEK293 activity in Kir2.1 inhibitor counter-screen | FluxOR signal as % of negative control (100 = no effect), % at 10 µM | 2,300 tested, 19% active | shares compounds with KCNQ2 pot | parental HEK293 cells, FluxOR thallium flux fluorescence; 0% = unstimulated blank wells;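 active means dye signal at least 3 control SD above or below untreated wells in both duplicates, raw fluorescence within 3, either direction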;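 further: percent is based on the flux ratio of peak minus minimum fluorescence over baseline F0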
CHO-K1 ctr = nonspecific thallium flux increase in parental CHO-K1, confirmation, counter-screen for KCNQ2 potentiator project, cell-based, FluxOR thallium flux, duplicate; AID 2282, 2010; parental CHO-K1 cells, FluxOR thallium flux fluorescence; zero = vehicle mean+3SD, 100% = vehicle-minus-blank window; shares compounds with KCNQ2 pot; 1,200 tested, 43% active; activity increase over 3SD of controls, % at 10 µM;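 active means signal rise of at least 3 SD above the untreated control mean, in both duplicate wells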;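 further: counter screen of KCNQ2 potentiator hits so any rise reflects channel-independent effects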
KCNQ1 pot spec = human KCNQ1 channel potentiation off-target, confirmation, selectivity assay for KCNQ2 potentiator project, cell-based, CHO, FluxOR thallium flux; shares compounds with KCNQ2 pot; CHO KCNQ1 stable, FluxOR thallium flux fluorescence; beyond 3SD, as % of vehicle-control signal; activation over 3SD threshold, % at 10 µM; 1,200 tested, 28% active;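 active means fluorescence ratio rise of at least 3 SD of vehicle wells above their mean, in both replicate wells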;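 further: 0% = vehicle mean plus 3 SD and 100% = vehicle minus unstimulated blank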
KCNQ2 pot confirm = rat KCNQ2 channel potentiators, confirmation, cell-based, CHO, FluxOR thallium flux, duplicate. shares compounds with KCNQ2 pot. CHO-KCNQ2 cells, FluxOR thallium flux fluorescence. potentiation, less the hit threshold, % at 10 µM. 1,200 tested, 68% active;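 active means fluorescence ratio rising 3 SD or more over the vehicle control mean in both replicates, plus primary screen hit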;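 further: peak minus minimum thallium fluorescence divided by baseline after K/Tl stimulus; 0% = vehicle mean plus 3 SD and 100% = vehicle minus unstimulated blank difference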
Kir2-1 sel = mouse Kir2.1 channel activation off-target, confirmation, selectivity assay for KCNQ2 potentiator project, cell-based, HEK293, FluxOR thallium flux; shares compounds with KCNQ2 pot; HEK293 Kir2.1, FluxOR thallium flux fluorescence; activity over 3SD threshold, % at 10 µM; 1,200 tested, 2% active; AID 2345, 2010;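 active means fluorescence ratio rise of at least 3 SD above the vehicle-control mean, seen in both replicates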;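 further: 0% = vehicle mean plus 3 SD and 100% = vehicle minus no-stimulus blank window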
KCNQ2 W236L MoA = potentiators of retigabine-insensitive KCNQ2 W236L, mechanism study for KCNQ2 potentiator project, cell-based, rat KCNQ2 W236L, CHO, automated patch clamp. shares compounds with KCNQ2 pot. automated patch clamp current. current increase over 3SD of negative controls (%), active compounds read high, % at 25 µM. 940 tested, 10% active. AID 2558, 2010;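 active means current increase at least 3 SD of the untreated controls above them in both duplicate recordings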
Target sequence (O88943 whole entry W236L, looked up): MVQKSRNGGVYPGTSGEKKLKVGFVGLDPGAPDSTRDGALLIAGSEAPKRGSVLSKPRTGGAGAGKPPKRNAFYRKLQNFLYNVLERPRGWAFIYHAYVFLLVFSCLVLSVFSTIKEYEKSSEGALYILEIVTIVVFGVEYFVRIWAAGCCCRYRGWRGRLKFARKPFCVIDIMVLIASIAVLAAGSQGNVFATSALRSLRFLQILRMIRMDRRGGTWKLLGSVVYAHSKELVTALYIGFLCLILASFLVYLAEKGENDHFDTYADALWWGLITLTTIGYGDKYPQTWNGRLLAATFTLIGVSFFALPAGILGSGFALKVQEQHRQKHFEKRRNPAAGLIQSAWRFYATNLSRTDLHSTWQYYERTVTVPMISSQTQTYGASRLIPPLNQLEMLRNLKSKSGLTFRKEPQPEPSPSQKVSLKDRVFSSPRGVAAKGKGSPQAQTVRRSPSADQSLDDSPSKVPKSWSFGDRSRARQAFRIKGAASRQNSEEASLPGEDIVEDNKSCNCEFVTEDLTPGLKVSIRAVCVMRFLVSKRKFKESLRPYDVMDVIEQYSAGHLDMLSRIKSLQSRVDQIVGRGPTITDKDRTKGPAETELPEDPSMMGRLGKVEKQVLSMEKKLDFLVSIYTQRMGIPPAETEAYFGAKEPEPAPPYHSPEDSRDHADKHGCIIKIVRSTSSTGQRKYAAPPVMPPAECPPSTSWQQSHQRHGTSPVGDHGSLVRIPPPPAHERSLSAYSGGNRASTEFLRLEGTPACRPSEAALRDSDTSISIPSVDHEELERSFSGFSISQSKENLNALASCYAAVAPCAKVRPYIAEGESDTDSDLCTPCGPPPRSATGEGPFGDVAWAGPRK
The depositor's hits bear a star; i = inactive; nt = no result given.

SMILES	KCNQ2 pot	KCNQ2 block	Kir21 conf inh	HEK293 Tl flux	others
Cc1ccccc1C(=O)NC1CCN(CC(=O)Nc2ccccc2Cl)CC1	1.5	i	nt	nt
Cc1ccc2cc(C)c3nnc(SCC(=O)Nc4nc5c(s4)CCCC5)n3c2c1C	nt	i	nt	nt
CCc1ccccc1NC(=O)NNS(=O)(=O)c1cc(C)ccc1C	nt	i	nt	nt
Nc1ccc(C(=O)Nc2ccccc2C(=O)O)cc1	0.33	i	nt	nt
O=[N+]([O-])c1cc(C(F)(F)F)ccc1Sc1nccn1Cc1ccccc1	nt	i	58%*	i
CCN1CCc2nc3sc(C(=O)N4CCc5ccccc5C4)c(N)c3cc2C1	nt	i	nt	nt
Cc1ccc(C(OCC(O)CNCc2ccc(F)cc2)c2ccccc2)cc1 (configuration not stated)	nt	i	34%*	i
COCc1cc(C)nc(OCC(=O)N/N=C/c2ccc(-c3cc([N+](=O)[O-])ccc3Cl)o2)c1C#N	nt	i	nt	nt
COc1ccc(OCCOCCOc2ccc(C)cc2[N+](=O)[O-])cc1	nt	i	nt	nt
Cc1cccc(NC(=S)NNC(=O)CCn2cc(C)cn2)c1	nt	i	nt	nt
Cc1ccccc1OCCSc1nnc(C)n1-c1ccccc1	nt	i	46%*	i
O=C(N=Nc1c(O)[nH]c2ccc(F)cc12)C1COc2ccccc2O1 (configuration not stated)	nt	i	nt	nt
COc1ccccc1C(=O)NNC(=O)C(=O)Nc1ccc(C)c(Cl)c1	28*	i	i	312%*	CHO-K1 ctr=78*;KCNQ1 pot spec=-9;KCNQ2 pot confirm=54*;Kir2-1 sel=-27;KCNQ2 W236L MoA=i
CCc1ccc(C(C)NC(=S)NC2CCCCC2)cc1 (configuration not stated)	20*	i	i	i	CHO-K1 ctr=15*;KCNQ1 pot spec=7.8*;KCNQ2 pot confirm=72*;Kir2-1 sel=-50;KCNQ2 W236L MoA=i
Cc1cccc(NC(=O)C2CC3CCC2C3)c1C (configuration not stated)	6.9*	i	i	i	CHO-K1 ctr=-23;KCNQ1 pot spec=-14;KCNQ2 pot confirm=14*;Kir2-1 sel=-29;KCNQ2 W236L MoA=i
Cc1c(S(=O)(=O)N2CCCCC2)c(=O)n(C)c(=O)n1C	0.84	i	nt	nt
C=CCNCCOCCOc1ccc(Cl)cc1C(C)(C)C	nt	i	nt	nt
Cc1ccc(CC(=O)NCC2CCCCC2)cc1	7.5*	i	i	i	CHO-K1 ctr=47*;KCNQ1 pot spec=-26;KCNQ2 pot confirm=-11;Kir2-1 sel=-23
CC(NC(=O)C1CCCN1S(=O)(=O)c1ccccc1)c1ccccc1 (configuration not stated)	nt	i	nt	nt
CN1/C(=C\C(=O)c2cccnc2)C(C)(C)c2ccccc21	nt	i	nt	nt
CCCCCCCCCCOC(=O)Cn1c(COc2ccc(Cl)cc2)[n+](C)c2ccccc21	nt	i	nt	nt
Cn1c(=O)cc(SCC(=O)NCC2CCCO2)c2ccc(Cl)cc21 (configuration not stated)	6.2*	i	i	i	CHO-K1 ctr=-15;KCNQ1 pot spec=92*;KCNQ2 pot confirm=-9;Kir2-1 sel=-50
O=C(N[C@@H](Cc1c[nH]c2ccccc12)C(=O)O)c1ccc(Cl)cc1	1	i	nt	nt
CCOc1ccc(CN(CCC#N)C(=S)NC(=O)c2ccccc2)cc1	0.91	i	nt	nt
COc1ccc(C(=O)N2CCC3(CC2)NCCc2[nH]cnc23)cc1	nt	i	nt	nt
SMILES	KCNQ2 pot	KCNQ2 block	Kir21 conf inh	HEK293 Tl flux	others
Cc1cc(C)n(-c2ccc(C(=O)NCc3ccc(F)cc3)cc2)n1	1.1	i	22%*	i
Cc1ccc(N(CC(=O)O)S(C)(=O)=O)cc1Cl	0.51	i	nt	nt
Cc1ccc(/C=C/C(=O)OCC(=O)Nc2cccc(S(=O)(=O)N(C)C)c2)o1	1.4	i	nt	nt
CC[n+]1c(/C=C/N(C)c2ccccc2)n(-c2ccccc2)c2ccc(-c3nc4ccccc4s3)cc21	-16	-16*	i	i
O=c1[nH][nH]cc1C=NCc1cccc(C(F)(F)F)c1	nt	i	nt	nt
C=CCc1ccc(OCCN2CCc3ccccc3C2)c(OC)c1	0.84	i	20%*	i
CC(=O)N1CC(C)Sc2ccc(S(=O)(=O)NCc3ccccc3Cl)cc21 (configuration not stated)	nt	i	75%*	i
O=C(COC(=O)C(Cc1ccccc1)NC(=O)c1ccc(Cl)cc1)c1ccc(Cl)cc1 (configuration not stated)	2	i	nt	nt
Cc1cc(C)cc(NC(=O)[C@H](NC(=O)[C@@H]2Cc3ccccc3CN2)c2ccccc2)c1	nt	i	nt	nt
c1ccc(-c2ccccc2OCCCCN2CCCCCC2)cc1	nt	i	38%*	i
COc1cccc(CCc2nnc(N)s2)c1	0.71	i	nt	nt
CCCOc1ccc(CCC(=O)N/N=C/c2ccco2)cc1	1.3	i	nt	nt
CCOc1cc(C(c2c(C)[nH][nH]c2=O)c2c(C)[nH][nH]c2=O)ccc1OC(=O)c1cccc([N+](=O)[O-])c1	nt	i	nt	nt
NC(=O)CSc1oc(-c2ccco2)nc1S(=O)(=O)c1ccc(F)cc1	0.09	i	nt	nt
Cc1ccc(O)c(NC(=S)NC(=O)Cc2ccc(Cl)cc2)c1	7*	i	i	i	CHO-K1 ctr=0.0*;KCNQ1 pot spec=-14;KCNQ2 pot confirm=-22;Kir2-1 sel=-44
O=C(N=C1c2ccccc2CN1c1ccc(F)c(Cl)c1)c1cccnc1Cl	nt	i	nt	nt
